In PubChem BioAssay (NCI):
Compounds without any hit were thinned out: in the full panel of roughly 79,000, 15% have a hit. Values without a mark were called inactive. Calls of active or inactive are those of the source. Rule as the data show it: active = growth inhibition above about 70%; inactive = the rest.

How the values were obtained:
[1] = NCI Yeast Anticancer Drug Screen. Data for the rad50 strain (AID 155);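 also: 0% = growth of vehicle-only cultures of the same strain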; conditions: S. cerevisiae rad50 strain growth inhibition, active compounds read high
Procedure, shortened: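 Cells are treated with compound, grown, and their growth is then scored against vehicle-only cultures of the same repair-deficient yeast strain.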

[2] = NCI Yeast Anticancer Drug Screen. Data for the mec2-1 strain (AID 157); conditions: S. cerevisiae mec2-1 strain, active compounds read high
Procedure, shortened: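 Yeast mec2-1 mutant treated with compound. Readout: growth inhibition vs vehicle controls.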

[3] = NCI Yeast Anticancer Drug Screen. Data for the sgs1 mgt1 strain (AID 161);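 also: 0% = growth of cultures given vehicle only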; conditions: S. cerevisiae sgs1 mgt1 strain, active compounds read high
Procedure, shortened: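 Test agents were incubated with a DNA-repair-mutant yeast strain. Growth was then read and compared against vehicle-treated controls.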

[4] = NCI Yeast Anticancer Drug Screen. Data for the cln2 rad14 strain (AID 165);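 also: 0% = growth equal to vehicle treated cultures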; conditions: S. cerevisiae cln2 rad14 strain, active compounds read high
Procedure, shortened: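 cln2 rad14 yeast strain; compound exposure; growth inhibition read vs vehicle controls.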

[5] = NCI Yeast Anticancer Drug Screen. Data for the bub3 strain (AID 167); conditions: S. cerevisiae bub3 mutant strain, active compounds read high
Procedure, shortened: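 Part of a panel of yeast mutants defective in DNA damage repair or cell cycle regulation. Each strain is grown with compound, and inhibition is calculated relative to solvent-treated cultures.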

[6] = NCI Yeast Anticancer Drug Screen. Data for the mlh1 rad18 strain (AID 175); conditions: S. cerevisiae mlh1 rad18 strain growth inhibition, active compounds read high
Procedure, shortened: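 Yeast w/ defined DNA-repair lesions; compound exposure; growth vs vehicle controls → % inhibition.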

[7] = at 5.0 µM (retest, dose inferred, filed as 0.5)
[8] = at 50.0 µM (retest, dose inferred, filed as 5.0)

Row | SMILES | growth inhibition [1, 7] | growth inhibition [1, 8] | growth inhibition ([1]; at 50.0 µM) | growth inhibition [2, 7] | growth inhibition [2, 8] | growth inhibition ([2]; at 50.0 µM) | growth inhibition [3, 7] | growth inhibition [3, 8] | growth inhibition ([3]; at 50.0 µM) | growth inhibition [4, 7] [%] | growth inhibition [4, 8] | growth inhibition ([4]; at 50.0 µM) | growth inhibition [5, 7] | growth inhibition [5, 8] | growth inhibition ([5]; at 50.0 µM) | growth inhibition [6, 7] | growth inhibition [6, 8] | growth inhibition ([6]; at 50.0 µM)
1 | CNc1ccc2c(c1)Cc1ccccc1-2 | 36% | 92% (active) | 97.3% (active) | 3% | 64% | 91.8% (active) | 56% | 86% (active) | 96.9% (active) | 2 | 79% (active) | 92.8% (active) | -7% | 45% | 77.2% (active) | 26% | 92% (active) | 97.2% (active)
2 | COC(=O)c1cccc2cccc(C(=O)Nc3ccc(C)cc3C)c12 | 74% (active) | 99% (active) | 86.2% (active) | 79% (active) | 99% (active) | 91.9% (active) | 60% | 99% (active) | 83.2% (active) | 33 | 99% (active) | 87.7% (active) | 76% (active) | 92% (active) | 90.5% (active) | 90% (active) | 99% (active) | 89.7% (active)
3 | CN(C)CCCC(C#N)(CCCN(C)C)c1ccccc1 | 15% | -2% | 15% | -1% | 5% | -2.05% | 6% | 0% | 10.6% | -2 | 6% | -51.6% | -3% | -1% | -18.5% | -3% | 8% | 31.4%
4 | CN(C)c1ccc(C(c2cc3c(cc2O)OCO3)N2CCCC2)cc1 (configuration not stated) | 7% | 99% (active) | 99.2% (active) | 15% | 99% (active) | 99.4% (active) | -3% | 99% (active) | 99.2% (active) | -3 | 99% (active) | 99.1% (active) | 0% | 99% (active) | 99.4% (active) | -7% | 99% (active) | 99.2% (active)
5 | O=C(CCN1CCCCC1)N1CCc2c([nH]c3ccccc23)C1c1cccnc1 (configuration not stated) | -8% | 8% | 13.1% | 1% | 16% | 1.2% | 0% | -8% | -5.35% | 5 | 22% | -6.8% | 4% | 46% | -0.3% | 2% | -4% | -14.4%
6 | COc1cc(C/C=C/c2ccccc2)c(OC)cc1O | 18% | 30% | 63.6% | 18% | 24% | 61.7% | 15% | 37% | 54.4% | 18 | 29% | 76% (active) | 20% | 29% | 64.8% | 17% | 35% | 48.5%
7 | CCOC(=O)C(=NNc1ccccc1)C(=O)OCC | 2% | 50% | 42.4% | -3% | 2% | 33.2% | -4% | 16% | 42.5% | -1 | 4% | -14.6% | -1% | 27% | 46.9% | 1% | 25% | 62.9%
8 | CCc1ccc2c(-c3ccccc3)c3ccccc3c(-c3ccccc3)c2c1 | 0% | -4% | -7.9% | 3% | -10% | -5.6% | 1% | 6% | -9.25% | -4 | -11% | 34.9% | -4% | -8% | 7.35% | -1% | -8% | 0.05%
9 | CCOC(=O)c1c(Cl)nnc(-c2ccccc2)c1-c1ccccc1 | 0% | 98% (active) | 98.2% (active) | 1% | 99% (active) | 96.2% (active) | -2% | 98% (active) | 96.3% (active) | 1 | 97% (active) | 92.3% (active) | 13% | 98% (active) | 97.5% (active) | -1% | 98% (active) | 98% (active)
10 | c1ccc(Cn2nnnc2-c2ccccc2)cc1 | -151% | -125% | 23.8% | -53% | -43% | 43.5% | -66% | -61% | 1.75% | -55 | -33% | 80.5% (active) | -70% | -57% | 5.45% | -147% | -89% | 14.3%
11 | CNC(=O)N(C)/N=C/c1ccc([N+](=O)[O-])o1 | 15% | 67% | 84.5% (active) | 4% | 40% | 50.5% | 14% | 78% (active) | 93.5% (active) | 0 | 36% | 54.6% | 17% | 55% | 45.5% | 24% | 76% (active) | 91.8% (active)
12 | Cc1cc(C2C(O)C(c3cc(C)on3)C2(C)O)no1 (configuration not stated) | 0% | 0% | 72.2% (active) | -12% | 13% | 38.5% | 3% | 5% | 62.6% | -2 | -7% | -24.1% | 2% | -1% | 8.1% | 16% | 17% | 50.2%
13 | CCCCCCCCCCCCNC(=O)C[n+]1cccc(C(N)=O)c1 | 3% | 88% (active) | 79% (active) | -3% | 90% (active) | 19.8% | -2% | 97% (active) | -2.6% | -6 | 67% | 36.4% | -9% | 76% (active) | 50.8% | -1% | 85% (active) | 51.4%
14 | COc1ccc(C2Oc3ccc(Cl)cc3C=C2[N+](=O)[O-])cc1OC (configuration not stated) | 89% (active) | 97% (active) | 74% (active) | 91% (active) | 96% (active) | 77% (active) | 86% (active) | 97% (active) | 85.5% (active) | 63 | 96% (active) | 84.3% (active) | 88% (active) | 96% (active) | 86.7% (active) | 95% (active) | 97% (active) | 86.2% (active)
15 | COC(=O)N/N=C(\C)C(CN1CCOCC1)C(c1ccccc1)c1cc2ccccc2oc1=O (configuration not stated) | 10% | 57% | -0.75% | -4% | 56% | 7.15% | 14% | 64% | -5.55% | 14 | 70% (active) | 10.9% | 21% | 74% (active) | 8.15% | 7% | 61% | 2.25%
16 | C1CCN(c2nc(N3CCOCC3)c3[nH]c(N4CCCCC4)nc3n2)CC1 | 1% | 84% (active) | 35% | 5% | 90% (active) | 35.4% | 2% | 86% (active) | 46.4% | 8 | 49% | 60.1% | 0% | 71% (active) | 49.6% | -2% | 68% | 36.5%
17 | O=c1cc(/C=C/c2ccccc2)cccc1O | 79% (active) | 97% (active) | 97.8% (active) | 90% (active) | 96% (active) | 98.2% (active) | 84% (active) | 99% (active) | 98.5% (active) | 56 | 98% (active) | 96.9% (active) | 97% (active) | 93% (active) | 97.5% (active) | 58% | 98% (active) | 97.9% (active)
18 | Cc1ccc(N2C(=O)C(Cl)=C(Cl)C2=O)cc1 | 11% | 99% (active) | 99.3% (active) | 12% | 100% (active) | 99.4% (active) | 20% | 100% (active) | 99.5% (active) | 8 | 99% (active) | 98.8% (active) | 16% | 99% (active) | 99.3% (active) | 14% | 100% (active) | 97.5% (active)
19 | Cc1c(C)c(NC(=O)/C=C/C(=O)O)c(C)c(C)c1NC(=O)/C=C\C(=O)O | -14% | 14% | 61.7% | -6% | 37% | 88.8% (active) | -13% | 11% | 89.9% (active) | 7 | 11% | 42.2% | -4% | 35% | 86.3% (active) | -31% | 58% | 59.6%
